Screening results (PubChem BioAssay)
RMI-FANCM inh – inhibitors of human RMI core complex binding to FANCM MM2 | Fluorescence polarization, RMI core complex with F-MM2 peptide; stronger effect = lower value | FP signal (polarization) at 33 µM | actives 0.58% (n = 70,000) | AID 1159607; in the data active means FP signal below about 40
Active calls of the source: *; ! = not confirmed by another sample. Only a selection was taken, and hits are over-represented in it overall.

SMILES	RMI-FANCM inh
CCOC(=O)c1ccc(NC(=O)C(Br)C(Br)c2ccccc2)cc1 (stereo unspecified)	86
O=C1c2cccc3cc([N+](=O)[O-])cc(c23)C(=O)N1CCc1ccccn1	45
N#C/C(=C\c1ccc(Cl)c(Cl)c1)c1nc2ccccc2c(=O)[nH]1	62
COC(=O)/C(=C\Nc1ccc(Oc2ccc(F)cc2F)nc1)NC(=O)c1ccccc1	69
CCOC(=O)c1c(C)oc2c1c(C=NC(C)c1ccccc1)c(O)c1ccccc12 (stereo unspecified)	39
O=C(c1cccnc1Oc1ccccc1)N1CCN(C2c3ccccc3-c3ccccc32)CC1	57
CCOc1cccc2sc(N(CCN(CC)CC)C(=O)c3cccc(N4C(=O)CCC4=O)c3)nc12	77
O=C1NC(=S)/C(=C/c2cccnc2)S1	-19*
Cn1c(=O)cc2c3c(c(NS(=O)(=O)c4ccccc4)ccc31)C(=O)c1ccccc1-2	9*
CC(C)c1c(O)ccc2c1CCC1[C@@](C)(C=O)CCC[C@]21C (stereo partly specified)	60
Cc1ccc(-c2csc3c(=O)n(C)c(SCC(=O)NCc4ccccc4Cl)nc23)cc1	84
O=C(Cc1ccc2c(c1)OCO2)N(Cc1ccccc1)c1nc2ccc(F)cc2s1	91
O=C(NC(=O)N1CCN(c2ccc(F)cc2)CC1)c1ccccc1	61
OCc1cnc(SCc2ccc(Cl)c(Cl)c2)n1Cc1ccc(Cl)cc1	68
CCc1c(C)nc(-n2nc(C)cc2NC(=O)COc2ccccc2F)[nH]c1=O	55
CC(C)S(=O)(=O)Nc1ccc2c(c1)NC(=O)C(C)(C)CO2	70
COc1ccc(CCC(=O)N2CCN(Cc3nc(-c4ccco4)cs3)CC2)cc1	64
CCOC(=O)c1ccc(S(=O)(=O)NCCn2nc(-c3ccccc3)ccc2=O)cc1	58
COc1ccc(C(=O)Nc2c(N)nc(SCC(=O)c3ccccc3)[nH]c2=O)cc1	71
CCn1ccnc1N1CCN(C(=O)/C=C\c2ccccc2)CC1	59
CC(C)N1CCc2c(sc(NC(=O)CCS(=O)(=O)c3ccc(Cl)cc3)c2C(N)=O)C1	55
CCN1CCCc2cc(CCNC(=O)C(=O)NCCOC)ccc21	13*
O=C(Nc1ccc(Cl)cc1)c1ccc(-c2cccs2)s1	63
O=C(O)c1cc(O)c2c(c1)[C@@H]([C@@H]1c3cc(C(=O)O)cc(O)c3C(=O)c3c(O[C@H]4O[C@H](CO)[C@@H](O)[C@H](O)[C@H]4O)cccc31)c1cccc(O[C@H]3O[C@H](CO)[C@@H](O)[C@H](O)[C@H]3O)c1C2=O	34*
COc1ccc(OCCNC(=O)CCCO)cc1	52
SMILES	RMI-FANCM inh
C=CCN1C(=O)C(C)(C)COc2cc(NC(=O)c3ccc(C(C)(C)C)cc3)ccc21	65
Cc1ccc(C)c(S(=O)(=O)NCC(=O)N2CCN(c3ccccc3)CC2)c1	63
N#Cc1ccc(-c2cccnc2)[nH]c1=O	58
CCCN1CCCc2cc(CCNC(=O)c3cccc(OC)c3OC)ccc21	65
COc1ccc2[nH]c(C(=O)NC3CCN(Cc4ccccc4)CC3)cc2c1	56
O=C(NCc1ccc(F)cc1)N1CCCC(c2nnc(Cc3ccc(F)cc3)o2)C1 (stereo unspecified)	62
CCOc1ccc(NC(=O)Cn2c(CC)nc3c(sc4cccc(F)c43)c2=O)cc1	133
CCNc1nc(NCC)n2c(SCC(=O)NC3=C(C(=O)OCC)C4CCCC4S3)nnc2n1 (stereo unspecified)	55
Cc1cc(/C=C(/C#N)S(C)(=O)=O)c2c(C)ccc(C(C)C)cc1-2	48
Cc1nn(CCNC(=O)c2cccs2)c(C)c1Cl	61
CCC(C)(C)C1CCc2oc3c(cc(NS(=O)(=O)c4cccc([N+](=O)[O-])c4)c4ccccc43)c2C1 (stereo unspecified)	32*!
Cc1cc(NC(=O)CN2CC3CC(C2)c2cccc(=O)n2C3)nc2c1c(=O)oc1ccccc12 (stereo unspecified)	31*!
CC1=C(Cl)C(O)=CC(=O)C12Oc1cc(O)c(Cl)c(C)c1C2=O (stereo unspecified)	11*
Cc1ccccc1C(=O)N/N=C\c1ccc(OC(=O)c2ccccc2)cc1	63
COC(=O)c1sc(-c2ccccc2)cc1NC(=O)c1cc2c(ccc3ccccc32)oc1=O	31*
O=[N+]([O-])c1cccnc1Sc1nccc(-c2ccco2)n1	54
O=C(CN1CCN(CCN2C(=O)c3cccc4cccc(c34)C2=O)CC1)c1ccc(F)cc1	63
Cc1cn(CCC(=O)NC2CCN(Cc3ccccc3)CC2)c2ccccc12	52
OCc1ccccc1O[C@@H]1O[C@H](CO)[C@@H](O)[C@H](O)[C@H]1O	59
CC(O)=c1c(=O)nc2ccc(Cl)c3c2=c1c1ccccc1c3=O	-21*
CCCN1C(=O)C(C)(C)COc2cc(NC(=O)c3cccc(OC)c3OC)ccc21	68
Cc1ccc(NC(=O)Cn2c(C)cc(C)c(-c3nc(-c4ccc5c(c4)OCO5)no3)c2=O)cc1C	131
O=C(COc1ccc(Cl)cc1Cl)Nc1nc2cc3c(cc2s1)OCO3	60
CCCN1CCCc2cc(CCNS(C)(=O)=O)ccc21	24*
Cc1ccc(S(=O)(=O)CCC(=O)Nc2sc3c(c2C(N)=O)CCC(C)C3)cc1 (stereo unspecified)	83
SMILES	RMI-FANCM inh
O=C(Cc1csc(SCc2ccc(Br)cc2)n1)NCc1ccccn1	27*
NC(=O)c1ccsc1NC(=O)c1cc(-c2ccccc2)nc2ccccc12	61
NC(=O)c1ccccc1NC(=O)Cc1csc(Nc2cccc(C(F)(F)F)c2)n1	66
O=C(Nc1ccc(N2CCCCS2(=O)=O)cc1)c1ccc(Br)o1	53
O=C(CS(=O)(=O)c1cn(CC(=O)N2CCCCC2)c2ccccc12)Nc1cccc(C(F)(F)F)c1	56
N/C(=N/O)c1nnc(-c2ccc([N+](=O)[O-])cc2)o1	54
Cc1nc(Sc2nc3ccccc3o2)c2c3c(sc2n1)CCCC3	30*
Cc1ccc(C2=NC(c3ccc([N+](=O)[O-])cc3)SC(N3CCOCC3)=N2)cc1 (stereo unspecified)	62
CC1(C)CC2C1CCC1(C)OC1CCC2(C)O (stereo unspecified)	67
Nc1cc2c3c(c1)CCC(=O)N3CCC2	21*
Cc1cc(=S)nc(-c2ccccn2)[nH]1	55
O=C1CC(c2ccccc2)CC(=O)N1c1ccccc1	56
CCOC(=O)/C(C#N)=C/c1ccc(OC)s1	55
Cc1cc(NC(=O)C(=O)NCc2ccsc2)c2ccccc2n1	72
COc1ccc(NC(=O)CSc2ccc(NC(=O)C3CC3)nn2)cc1OC	76
O=C(c1cccc([N+](=O)[O-])c1)N1CCN(c2ncccn2)CC1	55
CC(=O)Nc1cccc(C2=CC(c3cccc(Br)c3)n3ncnc3N2)c1 (stereo unspecified)	5*
Cn1c(SCC(=O)NNC2=Nc3ccccc3CC2)nc2ccccc21	63
Cc1ccc(-c2csc(-n3nc(C)cc3NC(=O)c3ccccc3F)n2)cc1	67
CC(NC(=O)c1ccc([N+](=O)[O-])cc1)C(c1cccs1)N1CCN(Cc2ccccc2)CC1 (stereo unspecified)	60
C[C@]12CC=CCC1CCC1C2CC[C@](C)(C(=O)O)C1/C=C1/Nc2ccccc2C1=O (stereo partly specified)	35*!
CCOC(=O)c1ccc(N2CCOCC2)c(NS(=O)(=O)c2ccccc2[N+](=O)[O-])c1	52
N#Cc1c(-c2ccc3c(c2)OCO3)nc(N2CCCCC2)[nH]c1=O	23*
CC(C)N1CCc2c(sc(NC(=O)CN3C(=O)c4ccccc4C3=O)c2C(N)=O)C1	-4*
C=CCn1c(-c2ccc(OC)c(OC)c2)cs/c1=N/NC(=O)Nc1ccccc1	58
SMILES	RMI-FANCM inh
CCOC(=O)c1cc(C#N)c(Sc2ccccc2)nc1C(F)(F)F	53
CCN(Cc1ccccc1)S(=O)(=O)c1ccc(C(=O)N(CCCN(C)C)c2nc3ccc(F)cc3s2)cc1	111
O=C(Nc1nc2c(s1)Cc1ccccc1-2)c1ccc2ncsc2c1	74
COc1ccc(CN2CCN(C(c3ccc(F)cc3)c3ccc(F)cc3)CC2)c(OC)c1OC	65
Cc1ccc(-c2csc(/C(C#N)=C\c3ccc(O)c([N+](=O)[O-])c3)n2)cc1	57
CCCCCOc1ccc(C(=O)NN)cc1	55
